From PubChem BioAssay AID1159580 (chemical genetic matrix, 2015)
The campaign covered roughly 5,500 compounds. About 2,000 (36%) were called active. Another 18% or so got no clear call; they are omitted. Cut-off read from the data, not from the text of the source: active = normalized growth mostly below about 0.91 (no sharp cut-off); inconclusive = no clear call, values can overlap the other calls; inactive = mostly above about 0.92. The list shows a part of the results.

Assay: chemical genetic growth profiling, strain panel (AID 1159580);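 note: tested at 20 µM; growth read once vehicle control cultures reached saturation at 30 °C; 1 = growth at the plate median or of vehicle wells; lower values mean less growth of the strain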
Conditions: S. cerevisiae deletion strains, growth OD
[1] = locus YAR019C, strain CDC15, stronger effect = lower value
[2] = locus YBL105C, strain PKC1, stronger effect = lower value
[3] = locus YBR135W, strain CKS1, stronger effect = lower value
[4] = locus YBR136W, strain MEC1, stronger effect = lower value
[5] = locus YBR160W, strain CDC28, stronger effect = lower value
[6] = locus YDL017W, strain CDC7, stronger effect = lower value
[7] = locus YDL028C, strain MPS1, stronger effect = lower value
[8] = locus YDL101C, strain DUN1, stronger effect = lower value
[9] = locus YDL108W, strain KIN28, stronger effect = lower value
[10] = locus YDL132W, strain cdc53, stronger effect = lower value
[11] = locus YDL214C, strain PRR2, stronger effect = lower value
[12] = locus YDR052C, strain DBF4, stronger effect = lower value
[13] = locus YDR054C, strain cdc34, stronger effect = lower value
[14] = locus YDR226W, strain ADK1, stronger effect = lower value
[15] = locus YDR477W, strain SNF1, stronger effect = lower value
[16] = locus YER123W, strain YCK3, stronger effect = lower value
[17] = locus YER133W, strain GLC7, stronger effect = lower value
[18] = locus YFL009W, strain cdc4, stronger effect = lower value
[19] = locus YFL029C, strain CAK1, stronger effect = lower value
[20] = locus YFR003C, strain YPI1, stronger effect = lower value
[21] = locus YFR019W, strain FAB1, stronger effect = lower value
[22] = locus YFR028C, strain CDC14, stronger effect = lower value
[23] = locus YGR040W, strain KSS1, stronger effect = lower value
[24] = locus YGR052W, strain FMP48, stronger effect = lower value
[25] = locus YGR092W, strain DBF2, stronger effect = lower value
[26] = locus YHR030C, strain SLT2, stronger effect = lower value
[27] = locus YHR079C, strain IRE1, stronger effect = lower value
[28] = locus YHR082C, strain KSP1, stronger effect = lower value
[29] = locus YHR205W, strain SCH9, stronger effect = lower value
[30] = locus YIL147C, strain SLN1, stronger effect = lower value
[31] = locus YJL095W, strain BCK1, stronger effect = lower value
[32] = locus YJL128C, strain PBS2, stronger effect = lower value
[33] = locus YJL157C, strain FAR1, stronger effect = lower value
[34] = locus YJR016C, strain ILV3, stronger effect = lower value
[35] = locus YJR066W, strain TOR1 (second series), stronger effect = lower value
[36] = locus YJR066W, strain TOR1, stronger effect = lower value
[37] = locus YKL048C, strain ELM1, stronger effect = lower value
[38] = locus YKL067W, strain YNK1, stronger effect = lower value
[39] = locus YKL101W, strain HSL1, stronger effect = lower value
[40] = locus YKL193C, strain SDS22, stronger effect = lower value
[41] = locus YKL203C, strain TOR2, stronger effect = lower value
[42] = locus YLR113W, strain HOG1, stronger effect = lower value
[43] = locus YLR133W, strain CKI1, stronger effect = lower value
[44] = locus YLR403W, strain SFP1, stronger effect = lower value
[45] = locus YML070W, strain DAK1, stronger effect = lower value
[46] = locus YMR001C, strain CDC5, stronger effect = lower value
[47] = locus YMR205C, strain PFK2 (second series), stronger effect = lower value
[48] = locus YMR277W, strain FCP1, stronger effect = lower value
[49] = locus YNL006W, strain LST8, stronger effect = lower value
[50] = locus YNL020C, strain ARK1, stronger effect = lower value
[51] = locus YNL161W, strain CBK1, stronger effect = lower value
[52] = locus YNL183C, strain NPR1, stronger effect = lower value
[53] = locus YNL207W, strain RIO2, stronger effect = lower value
[54] = locus YNL222W, strain SSU72, stronger effect = lower value
[55] = locus YNL307C, strain MCK1 (second series), stronger effect = lower value
[56] = locus YOL078W, strain AVO1, stronger effect = lower value
[57] = locus YOL136C, strain PFK27, stronger effect = lower value
[58] = locus YOR061W, strain CKA2, stronger effect = lower value
[59] = locus YOR119C, strain RIO1, stronger effect = lower value
[60] = locus YOR231W, strain MKK1, stronger effect = lower value
[61] = locus YOR329C, strain SCD5, stronger effect = lower value
[62] = locus YPL031C, strain PHO85, stronger effect = lower value
[63] = locus YPL153C, strain RAD53, stronger effect = lower value
[64] = locus YPL204W, strain HRR25, stronger effect = lower value
[65] = locus YPL209C, strain IPL1, stronger effect = lower value
[66] = locus YPL256C, strain CLN2, stronger effect = lower value
[67] = locus YPR025C, strain CCL1, stronger effect = lower value
[68] = locus YPR106W, strain ISR1, stronger effect = lower value
[69] = locus YPR111W, strain DBF20, stronger effect = lower value
[70] = strain NNK1, stronger effect = lower value
[71] = strain TSCII, stronger effect = lower value

Measured: normalized growth

FC(F)(F)c1ccncc1-c1nc(-c2ccc(Cl)cc2)cs1
inactive: [1] 0.982 | [2] 0.984 | [3] 0.98 | [4] 0.982 | [5] 0.985 | [6] 0.991 | [7] 0.978 | [8] 0.97 | [9] 0.984 | [10] 0.973 | [11] 0.914 | [12] 0.989 | [13] 0.979 | [14] 0.979 | [15] 0.949 | [16] 0.852 | [17] 0.936 | [18] 0.981 | [19] 0.977 | [20] 0.985 | [21] 0.887 | [22] 0.976 | [23] 0.923 | [24] 0.869 | [25] 0.933 | [27] 0.775 | [28] 1 | [29] 0.894 | [30] 0.987 | [31] 0.759 | [32] 0.896 | [33] 0.927 | [34] 0.979 | [35] 0.937 | [36] 1.01 | [37] 0.955 | [38] 0.922 | [39] 0.919 | [40] 0.986 | [41] 1.01 | [43] 0.911 | [44] 0.934 | [45] 0.878 | [46] 0.986 | [47] 0.905 | [48] 0.962 | [49] 0.99 | [50] 0.906 | [51] 0.971 | [52] 0.774 | [53] 0.987 | [54] 0.98 | [55] 0.922 | [56] 0.972 | [57] 0.868 | [58] 0.933 | [59] 0.975 | [60] 0.766 | [61] 0.981 | [62] 0.917 | [63] 0.917 | [64] 0.908 | [65] 0.987 | [67] 0.988 | [68] 0.956 | [69] 0.949 | [70] 0.942 | [71] 0.972
active: [26] 0.78 | [42] 0.686 | [66] 0.682

N/C(=N/O)c1cnccc1C(F)(F)F
inactive: locus YAL013W, strain DEP1, stronger effect = lower value 0.987 | locus YBR229C, strain ROT2, stronger effect = lower value 1.01 | [8] 1.01 | locus YDL134C, strain PPH21, stronger effect = lower value 0.999 | locus YDR150W, strain NUM1, stronger effect = lower value 0.986 | locus YEL061C, strain CIN8, stronger effect = lower value 0.998 | locus YGR078C, strain PAC10, stronger effect = lower value 0.994 | [26] 0.978 | locus YHR087W, strain rtc3, stronger effect = lower value 0.986 | locus YJL187C, strain SWE1, stronger effect = lower value 0.991 | locus YJR043C, strain POL32, stronger effect = lower value 0.993 | locus YJR075W, strain HOC1, stronger effect = lower value 0.993 | locus YKL190W, strain CNB1, stronger effect = lower value 0.997 | locus YLR039C, strain RIC1, stronger effect = lower value 1.04 | locus YLR058C, strain SHM2 (second series), stronger effect = lower value 0.993 | locus YLR085C, strain ARP6, stronger effect = lower value 0.976 | locus YLR262C, strain YPT6, stronger effect = lower value 0.99 | locus YML094W, strain GIM5, stronger effect = lower value 1.05 | locus YMR219W, strain ESC1, stronger effect = lower value 0.996 | locus YMR263W, strain SAP30, stronger effect = lower value 0.977 | locus YMR307W, strain GAS1, stronger effect = lower value 0.958 | locus YNL153C, strain GIM3, stronger effect = lower value 1.01 | locus YNL298W, strain CLA4 (second series), stronger effect = lower value 0.996 | locus YNL322C, strain KRE1, stronger effect = lower value 1 | locus YNR030W, strain Alg12, stronger effect = lower value 0.999 | locus YPL055C, strain LGE1, stronger effect = lower value 0.989 | locus YPL241C, strain CIN2, stronger effect = lower value 1.03 | locus YPR135W, strain CTF4, stronger effect = lower value 1.01

Cn1ncc(-c2nc(-c3ccc(Cl)cc3)cs2)c1N
active: [26] 0.687 | [44] 0.651 | [66] 0.859
inactive: [1] 0.933 | [2] 0.931 | [3] 0.935 | [4] 0.933 | [5] 0.939 | [6] 0.935 | [7] 0.94 | [8] 0.961 | [9] 0.936 | [10] 0.931 | [11] 0.904 | [12] 0.935 | [13] 0.91 | [14] 0.925 | [15] 0.785 | [16] 0.921 | [17] 0.75 | [18] 0.935 | [19] 0.942 | [20] 0.943 | [21] 0.95 | [22] 0.922 | [23] 0.785 | [24] 0.854 | [25] 0.781 | [27] 0.822 | [28] 0.897 | [29] 0.798 | [30] 0.936 | [31] 0.729 | [32] 0.987 | [33] 0.879 | [34] 0.934 | [35] 0.8 | [36] 0.78 | [37] 0.95 | [38] 0.932 | [39] 0.947 | [40] 0.924 | [41] 0.817 | [42] 0.906 | [43] 0.886 | [45] 0.91 | [46] 0.914 | [47] 0.917 | [48] 0.914 | [49] 0.95 | [50] 0.897 | [51] 0.93 | [52] 0.892 | [53] 0.916 | [54] 0.934 | [55] 0.899 | [56] 0.934 | [57] 0.939 | [58] 0.874 | [59] 0.803 | [60] 0.96 | [61] 0.944 | [62] 0.74 | [63] 0.776 | [64] 0.774 | [65] 0.938 | [67] 0.944 | [68] 0.955 | [69] 0.959 | [70] 0.966 | [71] 0.933
